CYP2C9 inhib: blockers of cytochrome P450 2C9 activity – biochemical, luminescence, ADME assay, primary screen. P11712. CYP2C9 Supersomes, luciferin-H conversion. inhibition, % at 5 µM. 96,000 compounds, 20% hits;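 active means blocking of liver enzyme CYP2C9 beyond about 50% at 5 µM, limit read from the data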
CYP2C19 inhib: blockers of cytochrome P450 2C19 activity – biochemical, luminescence, ADME assay, primary screen | P33261 | CYP2C19 Supersomes, luciferin-H EGE luminescence, 30 min | inhibition, % at 5 µM | 96,000 compounds, 21% hits | AID 778, 2007;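 active means CYP2C19 inhibition above a set limit at 5 µM in the primary screen, cut at about 50% in these data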;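 further: plate controls were negative control wells for no effect and 2.5 mM tranylcypromine positive control for full effect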
Target sequence (P33261 whole entry, looked up): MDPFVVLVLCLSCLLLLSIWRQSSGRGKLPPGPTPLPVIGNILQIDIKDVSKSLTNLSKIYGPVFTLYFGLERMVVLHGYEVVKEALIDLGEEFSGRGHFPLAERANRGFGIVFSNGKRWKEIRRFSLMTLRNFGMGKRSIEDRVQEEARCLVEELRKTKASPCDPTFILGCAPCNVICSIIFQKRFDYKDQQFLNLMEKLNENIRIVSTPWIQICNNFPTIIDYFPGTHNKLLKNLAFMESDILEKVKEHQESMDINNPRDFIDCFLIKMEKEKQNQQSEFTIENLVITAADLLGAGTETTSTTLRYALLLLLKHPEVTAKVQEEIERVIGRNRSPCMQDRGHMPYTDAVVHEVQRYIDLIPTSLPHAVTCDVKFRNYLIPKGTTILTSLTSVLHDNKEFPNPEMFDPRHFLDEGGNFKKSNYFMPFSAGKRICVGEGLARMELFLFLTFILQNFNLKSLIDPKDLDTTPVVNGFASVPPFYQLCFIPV
Cav3 T inh: Cav3.2 calcium influx blockers – cell-based, Fluo-4 calcium fluorescence, FDSS, MLSMR library, primary screen. Voltage-dependent T-type calcium channel subunit alpha-1H (Homo sapiens), O95180. Cav3.2-expressing cells; stronger effect = lower value. B-score at 10 µM. 100,000 compounds, 4% hits. AID 449739, 2010;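 active means single-dose well whose peak fluorescence ratio is a statistical outlier from its plate by either plate-standardised score or position-corrected B-score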
CYP2C19 act: human CYP2C19 activators, primary screen, biochemical, luminescence; activation factor at 5 µM; Cytochrome P450 2C19 (Homo sapiens), P33261; recombinant CYP2C19, luciferin-H EGE luminescence; stronger effect = higher value; 0 = fully inhibited enzyme, 1 = untreated enzyme; 96,000 tested, under 10 active;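 active means activation factor of at least 2 at 5 µM in the primary screen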;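 further: 0 = wells with 2.5 mM tranylcypromine and 1 = vehicle-only wells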
CYP2C9 act: human CYP2C9 activators, primary screen, biochemical, luminescence | Cytochrome P450 2C9 (Homo sapiens), P11712 | recombinant CYP2C9, luciferin-H conversion; stronger effect = higher value; factor 1 = untreated enzyme, 0 = blocked | activation factor at 5 µM | 96,000 compounds, 1.4% hits;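 active means activation factor of 2 or more for CYP2C9 at a 5 µM dose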;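 further: 0 = sulfaphenazole-blocked wells and 1 = vehicle-only wells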
An asterisk follows results filed as active; x = not tested or not shown. This is a sample that favours compounds with a hit; in the whole collection about 27% have one here.

SMILES	CYP2C9 inhib	CYP2C19 inhib	Cav3 T inh	CYP2C19 act	CYP2C9 act
CCOC(=O)COc1ccc(S(=O)(=O)N2CCN(c3ccc(F)cc3)CC2)cc1	50.5*	22.4	-1.66	0.8	0.5
N#Cc1cccc(C(c2nnnn2C2CCCC2)N2CCC(Cc3ccccc3)CC2)c1 (centres undefined)	x	x	-7*	x	x
CC1CCN(C(=O)CCCNC(=O)Cn2cnc3sc4c(c3c2=O)CCCC4)CC1	27.3	23.2	x	0.8	0.7
CCC(Sc1nc2ccccc2c2nc3ccccc3n12)C(=O)NCc1ccco1 (centres undefined)	77.8*	5.8	x	0.9	0.2
Cc1ccc(C23CC4CC(CC(CC(=O)N5CCOCC5)(C4)C2)C3)cc1	x	x	-2.63	x	x
Cc1nc(NC(=O)c2ccccc2)sc1-c1csc(Nc2ccc(Cl)cc2Cl)n1	10.8	65.0*	0.242	0.3	0.9
COC(=O)C1=C[C@@H](C(=O)OC)[C@@H]2C3=C(C(=O)[C@@]2(C)NC(=O)c2ccccc2)[C@H](C)C(C(=O)OC)=C(C(=O)OC)[C@@H]3C1	x	x	0.397	x	x
CC(C)NC(=O)CSc1nnc2sc3ccccc3n12	-62.5	12.7	0.0968	0.9	1.6
Cc1ccccc1-c1nc(CS(=O)CC(=O)NCCCN(C)c2ccccc2)c(C)o1 (centres undefined)	-46.5	17.8	-4.3	0.8	1.5
COc1cccc(C2CC(C(F)(F)F)n3ncc(C(=O)NCC4CCCO4)c3N2)c1 (centres undefined)	60.4*	32.8	0.0138	0.7	0.4
CCOc1ccc(NC(=O)CSCC(=O)O)cc1	4.8	13.4	-0.371	0.9	1
COCC(C)n1c(C)cc(C(=O)COC(=O)c2ccc3ncsc3c2)c1C (centres undefined)	-79.2	78.4*	-1.06	0.2	1.8
CCC(=O)Nc1ccc(C(=O)c2ccccc2)cc1	-102.0	24.7	-0.0148	0.8	2*
O=C(COC(=O)c1cc(=O)[nH]c2ccccc12)NC(=O)NC1CCCCC1	52.6*	9.2	0.73	0.9	0.5
COC(=O)c1ccc(CSc2ncnc3c2nnn3-c2ccc(OC)cc2)o1	56.1*	51.9*	-0.427	0.5	0.4
COc1cc(OC)c(C2=NOC(C(=O)Nc3c(C)nn(CC(=O)N4CCCC4)c3C)C2)cc1Cl (centres undefined)	28.8	-13.3	-1.99	1.1	0.7
N#Cc1c(NC(=S)NC(=O)Cc2cccs2)sc2c1CCCCC2	88.7*	27.5	x	0.7	0.1
COc1ccccc1NC(=S)NNC(=O)c1nn(C)c(C)c1Cl	9.6	28.6	0.686	0.7	0.9
CCN1CCN(Cc2ccc(NC(=O)CC3Oc4ccc(C)cc4NC3=O)cc2)CC1 (centres undefined)	-1.2	-13.6	0.521	1.1	1
C(=N\Nc1ncnc2sc3c(c12)CCC3)/c1ccncc1	82.1*	83.2*	1.99	0.2	0.2
COc1cccc(C2C3=C(N=C4SCC(=O)N42)c2ccccc2CC3)c1OC (centres undefined)	60.1*	87.0*	-0.00251	0.1	0.4
COc1ccc(N2CCN(C(=O)c3ccc(NS(=O)(=O)c4ccc(F)cc4)cc3)CC2)cc1	90.6*	23.7	-2.53	0.8	0.1
CCOc1ccc(CC2CC(=O)NC2=O)cc1 (centres undefined)	-3.7	11.2	x	0.9	1
COc1ccc(NC2(c3ccc(Cl)cc3)C(=O)c3ccccc3C2=O)cc1	x	x	-2.55	x	x
CCN(CC(=O)Nc1c(C(=O)OC)[nH]c2ccc(C)cc12)c1ccc2c(c1)OCO2	62.5*	23.3	0.418	0.8	0.4
SMILES	CYP2C9 inhib	CYP2C19 inhib	Cav3 T inh	CYP2C19 act	CYP2C9 act
O=C(O)Cc1sc(-c2ccc(Cl)cc2)nc1-c1ccccc1	48.1	-4.8	-0.268	1	0.5
Cc1ccc(Cn2nnc3c(=O)n(Cc4cccc(C)c4)cnc32)cc1	-106.5	33.5	-3.07	0.7	2.1*
COc1ccc(-c2noc(CSc3nnc(CCc4ccccc4)n3-c3ccccc3)n2)cc1OC	79.7*	99.3*	-2.18	0	0.2
CCCCOc1ccc(CN(C)c2ncnc(N)n2)cc1	x	x	-1.15	x	x
CCCC1=C(C(=O)OCC)C(/C=C/c2ccccc2)n2ncnc2N1 (centres undefined)	51.6*	91.0*	-0.419	0.1	0.5
O=C(c1oc2ccccc2c1N1CCCCC1)N1CCCCC1	10.6	20.8	-0.822	0.8	0.9
Cc1cccc(Cn2ccc(-c3ccc(Cl)cc3)c(C#N)c2=O)c1	31.3	14.7	0.224	0.9	0.7
CC1(c2nnc(-c3ccccc3)o2)CC(c2ccncc2)=NO1 (centres undefined)	x	x	0.557	x	x
COc1ccc(NC(=O)c2cccnc2C(=O)O)c(OC)c1	-3.9	-12.3	-0.0153	1.1	1
c1ccc(Cn2cnc3ccccc32)cc1	x	x	1.57	x	x
COc1ccc(Cl)cc1N(CC(=O)Nc1ccc2c(c1)OCCO2)S(C)(=O)=O	69.0*	76.2*	-1.13	0.2	0.3
Cc1cc(Cl)c(S(=O)(=O)N/N=C/c2ccc3c(c2)OCO3)c(Cl)c1	96.4*	39.1	x	0.6	0
Cc1ccc(Nc2nc(-c3ccc(S(=O)(=O)N4CCOCC4)cc3)cs2)cc1	x	x	0.827	x	x
CC(C)(C)NC(=O)NC(=O)COc1ccccc1C#N	44.4	50.7*	-0.213	0.5	0.6
C=CCn1c(SCC(=O)Nc2nc(C)cs2)nnc1C(CO)NC(=O)c1ccccc1 (centres undefined)	11.1	41.1	-0.0323	0.6	0.9
COc1ccc(N2C(=O)C3CCCN3C2c2cccc(Br)c2)cc1 (centres undefined)	52.1*	46.4	-0.321	0.5	0.5
O=C(Cc1ccccc1[N+](=O)[O-])NCc1ccc(Cl)cc1	x	x	0.231	x	x
CCOC(=O)C1CCCN(CC(=O)Nc2c(C(=O)OC)[nH]c3ccc(Br)cc23)C1 (centres undefined)	58.3*	51.8*	-4.27*	0.5	0.4
CCCNC(=S)Nc1ccc(Nc2ccccc2)cc1	38.7	25.6	-1.16	0.7	0.6
CC(C)(C)C(=O)[C@@H]1[C@@H]2C(=O)N(c3ccc4c(c3)OCCO4)C(=O)[C@@H]2C2c3ccccc3C=CN21 (some centres undefined)	56.7*	57.2*	0.295	0.4	0.4
CCO[C@@H]1OC(C(=O)O)=C[C@H](C2CC2)[C@H]1CCCO	x	x	0.231	x	x
COc1ccc(-c2cc(C)nc(SCC(=O)c3cccc([N+](=O)[O-])c3)n2)cc1	3.1	-9.6	-1.34	1.1	1
COc1ccccc1-c1cc(-c2ccccc2)nc(SC(C(N)=O)c2ccccc2)c1C#N (centres undefined)	30.4	12.0	-0.76	0.9	0.7
Cn1c(/C(C#N)=C(\O)CN2CCN(Cc3ccccc3)CC2)nc2ccccc21	16.7	24.2	-2.44	0.8	0.8
Cc1noc(C)c1CSc1nnc2sc3ccccc3n12	2.5	77.6*	0.274	0.2	1

Screens as filed in PubChem.
